Data published in PubChem BioAssay (NCATS).
Inconclusive results are not listed. Entries that show only a call come without a potency. The source holds several records for some structures; these can differ, active in one and inactive in another. Active and inactive are the calls of the source. Unless noted, the call rests on the fitted dose curve; in most records, active means well fitted curve in the direction sought with a large enough effect; inconclusive means small, poorly fitted or top-dose-only effect, or another doubt; inactive means no such curve, though single readings can be large; an effect the other way counts as inactive or inconclusive.

What was measured:
[1] = Cell Viability - Mesenchymal (AID 546); settings: mesenchymal cells viability, qHTS; series mostly up to 91.7 µM;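 further: cells exposed to compound for 40 hours before reading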
Summary of the method: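 Human renal mesenchymal cells (glomerulus-derived), 1000 cells/well, 5 hr 37 °C pre-incubation; compound 40 hr, 37 °C; CellTiter-Glo, 20 min RT; luminescence; AC50 via Hill equation.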

[2] = Cellular Toxicity (caspase-3) HepG2 (AID 654); settings: HepG2 caspase-3 activation, luminescence, 0% = DMSO only, 100% = tamoxifen; series mostly up to 92.2 µM;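 further: cells exposed to compound for 16 hours before reading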
Summary of the method: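 Luminescent Caspase-Glo 3/7 readout after 16 hr compound exposure of human hepatocellular carcinoma HepG2 cells at 37 °C; qHTS concentration-response, normalized DMSO = 0%, 100 uM tamoxifen = 100%; AC50 by standard Hill equation.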

[3] = Cellular Toxicity (caspase-3) Jurkat (AID 655); settings: Jurkat caspase-3 activation, luminescence, DMSO = 0%, tamoxifen = 100%; series mostly up to 92.2 µM;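 further: cells exposed to compound for 16 h at 37 °C before reading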
Summary of the method: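 Jurkat cells (5000/well) in complete medium exposed 16 h at 37 C; caspase-3/7 activity read by Caspase-Glo luminescence after 20 min at room temperature. Normalized to DMSO and 100 uM tamoxifen; AC50 from Hill fits.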

[4] = Cellular Toxicity (caspase-3) HUV-EC-C (AID 656); settings: HUV-EC-C cells, caspase-3 activation (apoptosis), vehicle = 0, 100 µM tamoxifen = 100%; series mostly up to 92.2 µM
Summary of the method: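 HUV-EC-C cells (1000/well) in complete medium, compound-treated 16 h at 37 °C; caspase-3/7 activity read by Caspase-Glo 3/7 luminescence. Normalized to DMSO (basal) and 100 uM tamoxifen (100%); AC50 from Hill-equation concentration-response fits.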

[5] = Cellular Toxicity (caspase-3) SHSY5Y (AID 657); settings: SH-SY5Y caspase-3 activation, DMSO zero, 10 µM staurosporine = 100%; series mostly up to 91.7 µM
Summary of the method: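 SH-SY5Y human neuroblastoma cells, 1500/well, exposed to compound for 16 hours at 37 °C in complete medium. Caspase-3/7 activity read by Caspase-Glo luminescence after 1 hr at room temperature, normalized to DMSO and 10 uM staurosporine; AC50 from Hill fit.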

[6] = Cellular Toxicity (caspase-3) BJ (AID 658); settings: BJ fibroblasts, luminescence, normalized: DMSO 0%, staurosporine 100%; series mostly up to 91.7 µM
Summary of the method: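 qHTS, BJ fibroblasts, 1000 cells/well; 5 hr preincubation, 16 hr compound, 37 °C; Caspase-Glo 3/7 reagent, 1 hr RT; luminescence. DMSO = 0%, 10 uM staurosporine = 100%. Hill-equation AC50.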

[7] = Cellular Toxicity (caspase-3) MRC-5 (AID 659); settings: MRC-5 cells, luminescence, normalized: DMSO 0%, 10 µM staurosporine 100%; series mostly up to 91.7 µM
Summary of the method: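 MRC-5 fibroblasts, 1500/well; 16 h cpd, 37 °C; Caspase-Glo 3/7, 1 h RT; lumi read. Norm: DMSO = 0%, 10 uM staurosporine = 100%. Hill-fit AC50 from qHTS conc-response.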

[8] = Cellular Toxicity (caspase-3) Mesangial (AID 660); settings: mesangial cells, normalized: DMSO 0%, 100 µM tamoxifen 100%; series mostly up to 91.7 µM;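 further: cells exposed to compound for 16 h before the caspase read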
Summary of the method: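 Luminescent Caspase-Glo 3/7 readout (aminoluciferin substrate cleavage, 20 min RT) after 16 h compound exposure at 37 °C of normal human mesangial cells. Signal increase normalized between DMSO basal and 100 uM tamoxifen; Hill-equation AC50.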

[9] = Cellular Toxicity (caspase-3) SK-N-SH (AID 661); settings: SK-N-SH caspase-3 activation, qHTS, DMSO as zero, staurosporine as full; series mostly up to 91.7 µM
Summary of the method: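 Luminescent Caspase-Glo 3/7 read-out after 16 hr compound exposure of SK-N-SH neuroblastoma cells at 37 °C. Signal increase normalized to DMSO (basal) and 10 uM staurosporine (100%); AC50 from Hill equation fits of qHTS concentration-response data.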

[10] = Cellular Toxicity (caspase-3) H-4-II-E (AID 663); settings: H-4-II-E rat hepatoma, scaled: DMSO 0%, 100 µM tamoxifen 100%; series mostly up to 92.2 µM;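 further: cells exposed to compound for 16 hr before readout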
Summary of the method: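 H-4-II-E rat hepatoma, 1500 cells/well, 5 hr settle at 37 °C; compound 16 hr, 37 °C, complete medium; Caspase-Glo 3/7, 20 min RT; luminescence. DMSO = 0%, 100 uM tamoxifen = 100%; Hill-equation AC50.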

[11] = Cellular Toxicity (caspase-3) Hek293 (AID 664); settings: HEK293 caspase-3 activation, DMSO = 0%, 100 µM tamoxifen = 100%; series mostly up to 92.2 µM;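 further: cells exposed to compound for 16 h at 37 °C before readout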
Summary of the method: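 Luminescent Caspase-Glo 3/7 readout (aminoluciferin release) in HEK293 cells after 16 h compound treatment, 37 °C. Normalization: DMSO = basal, 100 uM tamoxifen = 100% stimulation. Concentration-response fitted with standard Hill equation for AC50.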

[12] = Cellular Toxicity (caspase-3) N2a (AID 665); settings: N2a cells, luminescence, normalized: DMSO 0%, 10 µM staurosporine 100%; series mostly up to 92.2 µM;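 further: compound exposure lasted 16 h at 37 °C before readout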
Summary of the method: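 Luminescent Caspase-Glo 3/7 readout in N2a mouse neuroblastoma cells after 16 h compound exposure at 37 °C. Signal scaled to DMSO (basal) and 10 uM staurosporine (100%). Concentration-response fitted with Hill equation for AC50.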

[13] = Cellular Toxicity (caspase-3) NIH 3T3 (AID 666); settings: NIH 3T3 caspase-3 activation, apoptosis/toxicity, 0% DMSO, 100% is 100 µM tamoxifen; series mostly up to 92.2 µM
Summary of the method: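 NIH 3T3, 1000 cells/well, 5 hr settle then 16 hr compound at 37°C; Caspase-Glo 3/7, 20 min RT, luminescence. DMSO = basal, 100 uM tamoxifen = 100%. Hill-equation AC50, qHTS.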

[14] = Cellular Toxicity (caspase-3) Renal Proximal Tubule (AID 667); settings: renal proximal tubule cells, primary cells freshly taken from rat, solvent-only wells 0%, staurosporine 100%; series mostly up to 91.7 µM;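 further: cells exposed to compound for 16 hours at 37 °C before detection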
Summary of the method: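 Freshly isolated primary rat kidney proximal tubule cells, 1000/well, treated 16 hr at 37 °C, then Caspase-Glo 3/7 luminescence after 1 hr. Normalized to DMSO and 10 uM staurosporine; AC50 from Hill fit.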

[15] = biological target: Cytochrome P450 3A4 (Homo sapiens) (UniProt P08684); assay: qHTS Assay for Activators of Cytochrome P450 3A4 (AID 885); settings: recombinant CYP3A4, Luciferin-PPXE luminescence, 60 min; series mostly up to 57.1 µM; further: nearly all actives have a fitted effect of over 65% in size
Cytochrome P450 3A4 (Homo sapiens), sequence (P08684 whole entry, looked up): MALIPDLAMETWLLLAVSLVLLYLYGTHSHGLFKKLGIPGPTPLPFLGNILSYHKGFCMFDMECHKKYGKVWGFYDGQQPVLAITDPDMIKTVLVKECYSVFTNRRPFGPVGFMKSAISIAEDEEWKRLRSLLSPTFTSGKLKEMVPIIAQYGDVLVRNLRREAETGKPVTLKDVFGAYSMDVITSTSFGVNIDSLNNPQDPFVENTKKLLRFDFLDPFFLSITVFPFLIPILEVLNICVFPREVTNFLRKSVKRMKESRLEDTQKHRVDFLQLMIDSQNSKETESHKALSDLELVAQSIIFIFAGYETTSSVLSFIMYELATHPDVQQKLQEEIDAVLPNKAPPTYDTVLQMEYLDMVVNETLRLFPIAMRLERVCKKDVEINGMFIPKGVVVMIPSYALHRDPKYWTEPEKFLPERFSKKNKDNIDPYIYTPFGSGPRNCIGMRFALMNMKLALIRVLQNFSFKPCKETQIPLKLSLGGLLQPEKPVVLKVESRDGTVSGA
Summary of the method: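 Human CYP3A4 dealkylates Luciferin-PPXE to luciferin, which luciferase detection converts to light. Substrate was at its KM (25uM), buffer 200mM KPO4, reaction 60 min at RT.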

[16] = biological target: Cytochrome P450 2D6 (Homo sapiens) (UniProt P10635); assay: qHTS Assay for Inhibitors and Substrates of Cytochrome P450 2D6 (AID 891); settings: recombinant CYP2D6, luciferin-ME EGE luminescence; series mostly up to 57.1 µM; further: nearly all actives have a fitted effect of over 60% in size; further: potency means the concentration at half of the fitted maximal effect
Cytochrome P450 2D6 (Homo sapiens), sequence (P10635 whole entry, looked up): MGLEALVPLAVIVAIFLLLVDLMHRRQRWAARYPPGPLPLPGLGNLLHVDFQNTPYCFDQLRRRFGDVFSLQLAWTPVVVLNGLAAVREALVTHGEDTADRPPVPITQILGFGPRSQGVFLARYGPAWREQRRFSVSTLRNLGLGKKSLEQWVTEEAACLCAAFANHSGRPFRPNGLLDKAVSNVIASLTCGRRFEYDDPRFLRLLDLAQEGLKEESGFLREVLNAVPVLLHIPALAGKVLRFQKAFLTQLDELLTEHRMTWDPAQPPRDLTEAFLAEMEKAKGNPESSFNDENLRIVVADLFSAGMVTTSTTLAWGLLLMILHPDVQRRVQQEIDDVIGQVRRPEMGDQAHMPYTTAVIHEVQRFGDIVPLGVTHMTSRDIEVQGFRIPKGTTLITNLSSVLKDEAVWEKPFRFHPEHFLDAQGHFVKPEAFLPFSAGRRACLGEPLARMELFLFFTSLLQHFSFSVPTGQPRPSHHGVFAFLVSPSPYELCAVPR
Summary of the method: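 Luminescent read-out of luciferin formed by 5 nM human CYP2D6 demethylating 30 uM Luciferin-ME EGE (Km level) over 60 min at room temperature after NADPH regeneration addition. Data normalized to full inhibition by 1.43 uM quinidine.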

[17] = biological target: Cytochrome P450 3A4 (Homo sapiens) (UniProt P08684); assay: qHTS Assay for Inhibitors and Substrates of Cytochrome P450 3A4 (AID 884); settings: recombinant CYP3A4, Luciferin-PPXE luminescence; series mostly up to 57.1 µM; further: nearly all actives have a fitted effect of over 50% in size; further: potency means the concentration at half of the fitted maximal effect
Summary of the method: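 Luminescent readout of luciferin produced by CYP3A4 (20 nM) dealkylation of Luciferin-PPXE, 25 uM (its KM). NADPH-driven reaction ran 60 min at RT after 10 min compound preincubation; data scaled to 57 uM ketoconazole as 100% inhibition.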

[18] = biological target: 3',5'-cyclic-AMP phosphodiesterase 4B (Homo sapiens) (UniProt Q07343); assay: qHTS Assay for Inhibitors of PDE-IV (AID 607; active means well fitted activation curve with a large enough effect in the main read-out, with a control signal flat, not every such curve was filed as active; further: potency means the concentration at half of the fitted maximal effect); settings: HEK293 ACTOne CNG channel cells, membrane potential fluorescence; series mostly up to 22.9 µM
3',5'-cyclic-AMP phosphodiesterase 4B (Homo sapiens), sequence (Q07343 whole entry, looked up): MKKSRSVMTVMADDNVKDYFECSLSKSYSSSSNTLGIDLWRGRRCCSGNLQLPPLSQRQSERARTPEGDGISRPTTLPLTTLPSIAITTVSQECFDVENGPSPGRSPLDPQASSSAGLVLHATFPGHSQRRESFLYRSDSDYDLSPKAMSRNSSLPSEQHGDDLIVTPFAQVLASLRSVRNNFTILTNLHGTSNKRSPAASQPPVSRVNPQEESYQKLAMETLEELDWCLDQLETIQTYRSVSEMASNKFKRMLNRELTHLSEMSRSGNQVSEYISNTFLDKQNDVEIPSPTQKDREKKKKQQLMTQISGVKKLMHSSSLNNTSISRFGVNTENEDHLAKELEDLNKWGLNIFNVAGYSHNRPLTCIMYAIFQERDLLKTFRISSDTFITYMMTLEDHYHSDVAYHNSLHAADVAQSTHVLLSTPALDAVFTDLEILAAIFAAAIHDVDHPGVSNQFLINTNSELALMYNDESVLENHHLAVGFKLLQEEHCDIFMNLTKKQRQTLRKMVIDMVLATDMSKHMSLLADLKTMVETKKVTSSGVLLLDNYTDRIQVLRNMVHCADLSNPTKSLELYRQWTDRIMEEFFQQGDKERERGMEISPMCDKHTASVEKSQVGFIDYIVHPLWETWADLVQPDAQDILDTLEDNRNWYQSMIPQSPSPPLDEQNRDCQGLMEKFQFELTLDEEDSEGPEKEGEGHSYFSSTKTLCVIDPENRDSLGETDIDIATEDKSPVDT
Summary of the method: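 HEK293 ACTOne cells with CNG channel (1000/well), endogenous PDE4; membrane potential dye, compounds up to 22.9 uM final. Fluorescence Ex 535/Em 590; RO 20-1724 (100 uM final) as reference.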

[19] = biological target: Guanine nucleotide-binding protein G(i) subunit alpha-1 (Homo sapiens) (UniProt P63096); assay: qHTS Assay for Inhibitors of RGS12 GoLoco Motif Activity (Green Fluorophore) (AID 879); settings: Galphai1/FITC-RGS12 GoLoco peptide, fluorescence polarization; series mostly up to 57.1 µM;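 further: negative values mean loss of peptide binding seen as reduced polarization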
Guanine nucleotide-binding protein G(i) subunit alpha-1 (Homo sapiens), sequence (P63096 whole entry, looked up): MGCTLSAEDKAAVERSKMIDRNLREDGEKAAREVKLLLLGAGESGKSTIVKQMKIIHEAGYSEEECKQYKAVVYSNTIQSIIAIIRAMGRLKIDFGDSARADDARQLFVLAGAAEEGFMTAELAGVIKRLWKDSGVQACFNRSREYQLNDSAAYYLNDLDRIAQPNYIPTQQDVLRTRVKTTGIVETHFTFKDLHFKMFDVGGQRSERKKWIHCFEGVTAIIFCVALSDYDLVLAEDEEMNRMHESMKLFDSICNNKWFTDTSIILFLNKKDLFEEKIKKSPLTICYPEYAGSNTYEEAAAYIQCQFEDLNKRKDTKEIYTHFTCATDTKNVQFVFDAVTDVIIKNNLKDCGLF
Summary of the method: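 A drop in FITC polarization marked displacement of the FITC-tagged RGS12 GoLoco peptide (10 nM) from Gαi1 (50 nM). Compounds were incubated 10 min at room temperature in Tris pH 7.5 buffer containing 150 mM NaCl, 0.1 mM GDP and 0.05% NP40; unlabeled peptide titration served as control.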

NC(=O)c1ccccc1
outcome [1]: inactive
outcome [2]: inactive
outcome [3]: inactive
outcome [4]: inactive
outcome [5]: inactive
outcome [6]: inactive
outcome [7]: inactive
outcome [8]: inactive
outcome [9]: inactive
outcome [10]: inactive
outcome [11]: inactive
outcome [12]: inactive
outcome [13]: inactive
outcome [14]: inactive
Potency [15]: inactive
Potency [16]: inactive

CC(=O)C(C)=O
outcome [1]: inactive
outcome [2]: inactive
outcome [3]: inactive
outcome [4]: inactive
outcome [5]: inactive
outcome [6]: inactive
outcome [7]: inactive
outcome [8]: inactive
outcome [9]: inactive
outcome [10]: inactive
outcome [11]: inactive
outcome [12]: inactive
outcome [13]: inactive
outcome [14]: inactive
Potency [17]: inactive
Potency [16]: inactive

COCc1nc2c([nH]1)c(=O)n(C)c(=O)n2CC(C)C
Potency [15]: inactive
Potency [16]: inactive

Cc1nc(N=Nc2cc(S(=O)(=O)O)c3cc([N+](=O)[O-])cc(S(=O)(=O)O)c3c2)c(COP(=O)(O)O)c(C=O)c1O
Potency [16]: inactive

CCCn1c(=O)c2[nH]c(C3CCCC3)nc2n(CCC)c1=O
Potency [18]: 5.01 µM (active) and inactive
Potency [19]: inactive
Potency [17]: inactive
Potency [16]: inactive

N[C@H](C(=O)O)c1cc(O)cc(O)c1
Potency [18]: inactive
Potency [19]: inactive
Potency [15]: inactive
Potency [16]: inactive

Oc1cc(O)c2c(c1)O[C@H](c1ccc(O)c(O)c1)[C@@H](O)C2
Potency [18]: inactive
Potency [17]: inactive
Potency [16]: inactive

N=C(N)SCCN
Potency [18]: inactive
Potency [19]: inactive
Potency [17]: 3.16 µM (active)
Potency [15]: inactive

O=[N+]([O-])c1cccc2cn[nH]c12
Potency [18]: inactive
Potency [19]: inactive
Potency [16]: inactive

CCSC(=N)N
Potency [18]: inactive
Potency [19]: inactive
Potency [16]: 3.98 µM (active)

COc1ccc2c(c1)c(CC(=O)O)c(C)n2C(=O)c1ccccc1
Potency [18]: inactive
Potency [19]: inactive
Potency [16]: inactive

O=c1[nH]c2cc(Cl)ccc2c(O)c1-c1ccc(Oc2ccccc2)cc1
Potency [18]: inactive
Potency [19]: inactive
Potency [15]: inactive
